The list is not random: actives were taken first. Their share in the collection is about 12%.
HP1b chromo inh – inhibitors of HP1-beta chromodomain binding to methylated histone tails | P83916 | Potency, µM (top dose mostly 114 µM), without a hit: at the highest dose activity change, negative = inhibition, actives largely listed as inhibitors | AlphaScreen HP1-beta / biotin-H3K9me3 peptide binding | actives 0.56% (n = 390,000) | AID 540317; further: nearly all actives have a fitted effect of over 70% in size
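Compound inhibition of the preformed complex between 50 nM HP1-beta and 50 nM biotinylated H3K9me3 peptide was read by AlphaScreen. Buffer was PBS pH 7.4 with 0.01% Tween-20. Incubations ran 30 min at room temperature, with 10 ug/mL donor/acceptor beads.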
G9a block – inhibitors of human histone lysine methyltransferase G9a; Q96KQ7; Potency, µM (series often up to 102 µM), inactives show at the highest dose activity, negative = inhibition, usual class: inhibitors; G9a H3K9 monomethylation, AlphaScreen, 2 h; actives 8.8% (n = 350,000); further: on the % scale 0 is the no-effect control and ±100 the full control effect; nearly all actives have a fitted effect of over 75% in size
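Quantitative HTS format: methyltransferase activity on a biotin-tagged H3K9 peptide is measured by AlphaScreen, using a rabbit anti-monomethyl-H3K9 antibody with streptavidin donor and anti-IgG acceptor beads. Final levels are 20 nM enzyme, 500 nM peptide, 20 uM SAM; 2 h RT.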
JMJD2A Tudor – inhibitors of human JMJD2A Tudor domain | Potency, µM (doses to about 114 µM), for the others: at the highest dose activity change, negative = inhibition, usual class: inhibitors | AlphaScreen JMJD2A-Tudor / H3K4me3 peptide binding | actives 4.4% (n = 390,000); further: on the % scale 0 is the no-effect control and ±100 the full control effect; nearly all actives have a fitted effect of over 50% in size
Target sequence (O75164 whole entry, looked up, the tested form may be a part): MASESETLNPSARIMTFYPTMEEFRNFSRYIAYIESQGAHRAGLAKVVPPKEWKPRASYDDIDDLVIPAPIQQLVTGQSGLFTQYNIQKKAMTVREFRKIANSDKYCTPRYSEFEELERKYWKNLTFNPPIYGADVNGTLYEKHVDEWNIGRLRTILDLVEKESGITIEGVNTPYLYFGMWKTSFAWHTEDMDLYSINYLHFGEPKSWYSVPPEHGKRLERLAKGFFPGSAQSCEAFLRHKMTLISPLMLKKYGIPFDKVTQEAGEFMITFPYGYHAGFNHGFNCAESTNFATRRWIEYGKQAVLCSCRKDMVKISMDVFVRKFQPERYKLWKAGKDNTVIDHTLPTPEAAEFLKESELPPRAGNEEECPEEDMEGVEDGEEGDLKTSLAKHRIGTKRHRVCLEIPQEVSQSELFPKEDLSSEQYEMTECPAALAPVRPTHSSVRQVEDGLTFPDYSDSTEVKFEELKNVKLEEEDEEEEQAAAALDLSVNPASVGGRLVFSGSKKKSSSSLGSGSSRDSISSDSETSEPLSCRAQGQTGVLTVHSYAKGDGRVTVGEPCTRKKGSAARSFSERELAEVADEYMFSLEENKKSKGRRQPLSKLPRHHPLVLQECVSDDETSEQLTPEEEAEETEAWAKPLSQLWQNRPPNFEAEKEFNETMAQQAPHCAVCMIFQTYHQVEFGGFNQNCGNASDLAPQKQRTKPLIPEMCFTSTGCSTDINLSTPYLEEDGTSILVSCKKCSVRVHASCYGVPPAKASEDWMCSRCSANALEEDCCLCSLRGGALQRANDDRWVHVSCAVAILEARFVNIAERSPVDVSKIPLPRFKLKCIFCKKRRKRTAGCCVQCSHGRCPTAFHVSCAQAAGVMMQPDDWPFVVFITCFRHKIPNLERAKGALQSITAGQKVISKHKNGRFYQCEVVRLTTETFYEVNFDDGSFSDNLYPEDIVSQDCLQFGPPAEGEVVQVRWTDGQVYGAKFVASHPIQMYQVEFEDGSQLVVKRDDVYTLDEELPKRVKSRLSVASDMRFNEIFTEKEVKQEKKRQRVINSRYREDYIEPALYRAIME
BAZ2B block – BAZ2B (human) inhibition; Q9UIF8; AlphaScreen BAZ2B-H3K14Ac peptide displacement; Potency, µM (series often up to 114 µM), inactives show top-dose activity change, negative = inhibition, hits mostly inhibitors; actives 4.4% (n = 360,000); further: on the % scale 0 is the no-effect control and ±100 the full control effect; nearly all actives have a fitted effect of over 60% in size
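Multi-concentration screen (max 110 uM) measuring displacement of acetylated histone H3 peptide from BAZ2B by AlphaScreen, using 50 nM protein, 50 nM peptide and 10 ug/mL streptavidin donor plus Ni-chelate acceptor beads.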
Sfp PPTase inh – blocks B. subtilis Sfp PPTase activity. Biochemical Sfp PPTase activity, qHTS. AID 1490. actives 3.5% (n = 310,000). Q9F4F7. Potency, µM, for the others: largest response in the series, negative = inhibition, usual class: inhibitors;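 further: the enzyme is Sfp with the accession as filed and its product quenches rhodamine fluorescence; 0% = enzyme reaction without inhibitor and -100% = no enzyme wells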
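After 15 min at room temperature with compound, 15 nM Sfp received 5 uM rhodamine-CoA plus 12.5 uM BHQ-2-ybbR (50 mM Hepes pH 7.6, 10 mM MgCl2). Rate came from the fluorescence difference over 30 min, ex 525/em 598 nm.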
Active calls of the source: *; ? = inconclusive; · = no result shown; [ ] = dose if it differs, or a comment. The call rests on the fitted dose curve; in most records, active means well fitted curve in the direction sought with a large enough effect; inconclusive means small, poorly fitted or top-dose-only effect, or another doubt; inactive means no such curve, though single readings can be large; an effect the other way counts as inactive or inconclusive. Potency means the concentration at half of the fitted maximal effect.

SMILES | HP1b chromo inh | G9a block | JMJD2A Tudor | BAZ2B block | Sfp PPTase inh
Cc1ccc(CN2CCSc3ccc(C(=O)NCCc4ccccc4)cc32)cc1 | 14% | -1%[59 µM] | -23% | -14% | ·
O=C(Nc1cccc(Cl)c1)c1c(NC(=O)C(F)(F)F)sc2c1CCCC2 | ? | 4µM* | 79µM* | 50µM* | ·
COc1ccc(C(=O)N2CCN(c3ccc(F)cc3)CC2)cc1S(=O)(=O)NC1CC1 | 20% | 24%[12.7 µM] | -6% | 1% | ·
Cc1csc(NC(=O)C2CSC3(C)CCC(=O)N23)n1 (configuration not stated) | 42% | · | -5% | -8% | 14%
COc1ccc(NC(=O)C2CCN(C(=O)c3sc4nc[nH]c(=O)c4c3C)CC2)cc1Cl | 26%[57 µM] | 2%[59 µM] | 4% | 0% | ·
CCN1CCN(c2cc(C)c3cc(NC(=S)NCCCN4CCc5ccccc5C4)ccc3n2)CC1 | -12% | 32µM* | ? | ? | 4%
COc1ccc(NC(=O)C2=C(C)Nc3ncnn3C2c2ccc(O)cc2)cc1 (configuration not stated) | 20%[57 µM] | 10%[59 µM] | -4% | -12% | ·
O=C(CSc1cn(CC(=O)N2CCCC2)c2ccccc12)Nc1cc(C(F)(F)F)ccc1Cl | 16% | -4%[59 µM] | -23% | -16% | ·
CN(Cc1ccccc1)C(=O)c1cccc(NC(=O)Cc2ccc(NC(=O)C3CCN(C(=O)C4CCCCC4)CC3)cc2)c1 | 36% | · | -2% | · | ·
CC(C)(C)OC(=O)NCc1nnc(-c2cc3ccccc3[nH]2)s1 | · | · | 0% | · | ·
Cc1ccc2nc(CCl)[n+]([O-])c(-c3ccccc3)c2c1 | 9% | ? | 18µM* | -32% | 6%
O=c1cc(CN2CCN(S(=O)(=O)c3ccc4c(c3)OCCO4)CC2)c2ccc(O)cc2o1 | 9% | 50µM* | -21% | -11% | 1%
Cc1ccc(/C=c2\sc3n(c2=O)CN(c2ccc(Br)cc2)CN=3)o1 | -32% | 8.9µM* | -5%[11.4 µM] | -22% | 10µM*
Cc1cc2[nH]c(=O)c(=O)[nH]c2cc1S(=O)(=O)Nc1cccc(C(F)(F)F)c1 | 23% | -31%[59 µM] | -13% | -2% | ·
O=C(Nc1ccccc1-c1nc2ccccc2s1)c1ccc(F)cc1 | 39% | 5%[59 µM] | 8% | 50µM* | ·
O=C(O)C(C(=O)/C=C/c1ccco1)=C1SCCS1 | 71µM* | ? | 56µM* | 50µM* | 28µM*
Clc1ccc(Oc2ccccc2)c2ncccc12 | 59% | -5%[2.33 µM] | 18% | 33% | 1%
COc1ccc(C(=O)Nc2ccc(N(C)Cc3ccccc3)c(C(=O)O)c2)cc1 | 7% | -7%[59 µM] | ? | ? | ·
CCOc1ccc(OC(=O)c2c(-c3ccccc3Cl)noc2C)cc1 | 91% | 29%[59 µM] | 44% | 67% | ·
COc1ccc(C(=O)NN2C(=O)C3C4C=CC(O4)C3C2=O)cc1 (configuration not stated) | 11% | 4.5µM* | -11% | 0% | 22µM*
COC(=O)C1=C(C)NC(=O)/C1=C\c1ccc2c(c1)OCO2 | 20% | · | -6% | -29% | 4%
CC(/C=N/NC(=O)Cc1cccn1C)=C\c1ccco1 | -2% | 11µM* | ? | ? | 40µM*
O=C(CSc1ccc2nnc(-c3ccc(F)cc3)n2n1)NCc1ccco1 | 22% | 8.9µM* | -13% | 12% | -4%
COc1ccc(S(=O)(=O)Nc2nc3c(s2)C(=O)CC(C)(C)C3)cc1 | 15% | -30%[59 µM] | -6% | 22% | 16%
COc1ccccc1CN1CCc2c([nH]c3ccccc23)C1 | ? | 7.1µM* | 20µM* | 50µM* | -9%
SMILES | HP1b chromo inh | G9a block | JMJD2A Tudor | BAZ2B block | Sfp PPTase inh
CN1CCN(CC#CC(C)(O)C2CC3C=CC2C3)CC1 (configuration not stated) | 22% | 22µM* | 50µM* | ? | -2%
Cc1ccc(S(=O)(=O)N/N=C/c2ccc(O)c(O)c2)cc1[N+](=O)[O-] | -18% | 35µM* | ? | -35% | ?
N#Cc1c(NCCCO)nc(-c2ccco2)c2c1CCCC2 | 25% | 3.2µM* | 15% | 6% | 40µM*
CN(C(=O)Cn1c(Cl)nc2c1c(=O)n(C)c(=O)n2C)C1CCS(=O)(=O)C1 (configuration not stated) | 0% | 56µM* | -20% | -5% | ·
CC(NC(=O)CSc1nc2c(c(C(F)(F)F)n1)CCc1ccccc1-2)c1ccccc1 (configuration not stated) | 40% | 12%[59 µM] | -15% | 10% | 16%
CCOc1ccc(CCNC(=O)c2c(C)oc3ncn(CC(C)C)c(=O)c23)cc1 | 40% | -21%[59 µM] | -9% | 8%[57.1 µM] | ·
COc1ccc(NC(=O)COc2ccc(N(C)S(=O)(=O)c3ccc(Cl)cc3)cc2)cc1OC | 12% | -39% | -21% | 2% | ·
CSc1ccc(CNC(=O)Cc2ccc(NC(=O)C3=C(C)OCCS3)cc2)cc1 | 41% | -9% | 1% | -21% | 17%
CSc1ccc(CN(C)CCc2ccccn2)cc1 | ? | · | 25µM* | 32µM* | 50µM*
O=C(/C=C/c1ccc(Cl)cc1)NC(=S)Nc1ccc(C(=O)O)cc1 | ? | ? | 22µM* | 50µM* | -6%
N/C(=N\OC(=O)c1csnn1)c1ccc(C(F)(F)F)cc1 | -20% | 18µM* | -5% | -1% | 56µM*
Cc1nc(N)sc1N=Nc1ccccc1C(F)(F)F | 35µM* | 40µM* | 50µM* | 28µM* | 14%
Cc1cc(C)cc(OCC(=O)Nc2nc(-c3cccnc3)cs2)c1 | ? | 10µM* | -14% | -5% | 45µM*
Cc1ccccc1C(=O)Nc1sc(C)c(C)c1C(=O)c1ccccc1 | ? | 10µM* | ? | ? | 32µM*
COc1cc(CNC2CCCCC2OC)cc(OC)c1 (configuration not stated) | ? | ? | 5.6µM* | 56µM* | 2%
CC(=O)Nc1ccc(CN2CCCCCCC2)cc1 | ? | -44%[59 µM] | 3.2µM* | ? | 13%
Cc1oc(-c2ccccc2)nc1CS(=O)CC(=O)N1CCc2ccccc2C1 (configuration not stated) | 29% | 22µM* | -22% | -24% | 50µM*
COc1ccc(/C=C/C(=O)c2cccc(-n3cnnn3)c2)cc1O | 18% | -2% | -11% | -5% | -4%
COCCCNC(=S)NNC(=O)c1cc(-c2ccncc2)nc2ccccc12 | 45% | · | -4% | -12% | 8%
Cc1cc(C)n2[nH]c(=O)c(N=Nc3ccccc3)c2n1 | -2% | 7.9µM* | ? | ? | -1%
COc1ccc(NC(=O)COc2cc(C)cc(C)c2)cc1S(=O)(=O)N1CCCCC1 | 11% | -22% | -21% | 1% | ·
O=C(NC1CCCCC1)c1ccc(CSc2nc3cccnc3n2Cc2cccc(F)c2)cc1 | 34% | -32%[59 µM] | -15% | 1% | ·
O=C(NCc1ccc2c(c1)CCN2C(=O)c1ccc(F)cc1)c1cc2ccccc2[nH]1 | 15% | -13%[59 µM] | -30% | -13% | ·
O=C(CSc1nc(-c2cccs2)nc2cc(=O)[nH]n12)Nc1ccccc1Cl | 20% | 28%[59 µM] | ? | 79µM* | ·
COc1ccc2nc(SCC(N)=O)[nH]c2c1 | 36% | -25%[12.7 µM] | -2% | 4% | 7%

Source: PubChem
